Values joined by “and” are separate entries in the source; they are usually repeats but may differ in a detail not shown here. Identical values can stand only once. Out of some 360,000 compounds screened, about 3,700 (1%) were called active. Only a selection was taken, and actives are over-represented in it overall. Unmarked numbers belong to inactive results. Rule as the data show it: active = activation above about 30%; inactive = the rest.

The target of the test is D(1A) dopamine receptor (Homo sapiens) (UniProt P21728). In words: Allosteric Agonists of the Human D1 Dopamine Receptor: qHTS. Also: 0% is about no effect. Particulars: HEK293 T-REx D1 cells, calcium flux, agonist mode; at 2 µM; hits give high values. The procedure, abridged: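 Agonism was scored from calcium flux recorded over 180 s (1 read/s) after pintool compound addition, following a 10-cycle baseline. Cells were inducible force-coupled HEK293 TREx D1, plated overnight at 30 C and loaded with no-wash calcium dye.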
D(1A) dopamine receptor (Homo sapiens), sequence (P21728 whole entry, looked up): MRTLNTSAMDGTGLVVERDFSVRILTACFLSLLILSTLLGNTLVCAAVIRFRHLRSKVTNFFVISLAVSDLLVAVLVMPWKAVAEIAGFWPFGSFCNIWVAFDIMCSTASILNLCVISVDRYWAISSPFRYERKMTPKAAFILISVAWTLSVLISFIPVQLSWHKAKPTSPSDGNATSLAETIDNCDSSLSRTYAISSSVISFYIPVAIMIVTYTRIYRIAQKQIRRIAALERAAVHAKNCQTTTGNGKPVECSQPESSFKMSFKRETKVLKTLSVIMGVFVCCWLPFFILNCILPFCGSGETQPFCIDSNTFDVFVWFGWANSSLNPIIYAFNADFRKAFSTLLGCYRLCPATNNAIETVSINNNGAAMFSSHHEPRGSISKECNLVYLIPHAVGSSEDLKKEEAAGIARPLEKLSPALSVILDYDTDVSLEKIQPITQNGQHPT
A general note: qHTS replaces the single test concentration by a dilution series.
`Cc1ccc(S(=O)(=O)N2[C@@H](c3ccccc3F)C(C(=O)O)=CC[C@H]2c2ccc(Cl)cc2)cc1`: the activation is 3.48%.

As to `CC(C)N(Cc1ccccc1)C(=S)Nc1ccc(OC(F)F)cc1`, the activation was 15.8%. Turning to `Cc1ccc(NC(=O)c2oc3ccccc3c2NC(=O)Cc2cccs2)cc1`, the activation was 5.67%. Take `CCOC(=O)c1ccc(CN(Cc2ccccc2)S(=O)(=O)c2ccc(Cl)cc2)cc1`: the activation was 18.5%. Take `COc1ccc(-n2c(=O)c3sc4ccccc4c3n(CC(=O)Nc3cccc(C)c3)c2=O)cc1`: the activation was 8.8%. The same measure for `CCOc1ccccc1CNC(=O)c1ccc2c(c1)nc1n2CCC(C)C1` (configuration not stated): -0.796%; for `CC1CCCN(Cc2c(O)ccc3c(=O)c(Oc4ccc(C(C)(C)C)cc4)c(C(F)(F)F)oc23)C1` (configuration not stated): -1.8%; for `CC(Oc1ccc(Br)cc1)C(=O)NC1CCCCCC1` (configuration not stated): 1.77%. Take `COc1ccc(OC)c(-c2nc(C(N)=O)c3c(n2)n(-c2ccc4c(c2)OCO4)c(=O)n3C)c1`: the activation was -1.26%. With `Cc1ccc(OC(=O)CSc2nnc(-c3cccs3)o2)cc1`, the activation was 1.31%. As to `CC/C(=N\NC(=S)NC(C)C)c1ccc(OC(F)F)cc1`, the activation is 0.526%. For `O=C(Cn1c(COc2ccccc2)nc2ccccc21)Nc1cc(Cl)c(Cl)cc1Cl`, the activation was -0.172%. For `CCOC(=O)c1cc2ccccc2n1CC(=O)c1ccccc1`, the activation is 6.36%.

On to `O=C(NC1CC1)C1=C[C@H](c2c[nH]c3ccccc23)C[C@H](OCc2ccc(CO)cc2)O1`, for which the activation is 7.93%. The same measure for `COc1cccc(C(=O)Nc2ccc(-c3cc(C(F)(F)F)nn3-c3ccccc3)cc2)c1`: 2.16%. The same measure for `CCCCC(=O)NNC(=S)NC(=O)C(c1ccccc1)c1ccccc1`: 179% (active); for `COc1ccc(-c2nc3scc(CCNS(=O)(=O)c4cc(F)ccc4OC)n3n2)cc1OC`: -4.62%; for `O=C(NCc1ccc2c(c1)CCN2C(=O)c1ccccc1)Nc1cc(F)ccc1F`: 2.32%.

With `CC(C)c1ccc(S(=O)(=O)Nc2ccc(O)c(Sc3nc4ccccc4s3)c2)cc1`, the activation was 2.29%. The same measure for `Cc1cc(NC(=O)C2CCC(CNS(=O)(=O)c3ccc(Br)s3)CC2)ccc1Br` (configuration not stated): 9.94%; for `CC(C)(c1ccccc1)c1ccc(OCCN2CCCC2)cc1`: 35.8% (active). Take `CC(=O)c1ccc(OCC(O)CN2CCN(S(=O)(=O)c3cccc(Br)c3)CC2)cc1` (configuration not stated): the activation is 0.785%.

As for `COc1cc(NC(=O)c2cc([N+](=O)[O-])ccc2Br)ccc1NC(=O)c1ccco1`, the activation was 0.47%. In the case of `CCN1CCN(CCNC(=O)c2ccc(/C=C3/Sc4ccccc4N(Cc4cccc(C)c4)C3=O)cc2)CC1` it was 48.6% (active); in that of `CCc1ccc(C2CC(=O)c3c([nH]c(C(=O)OCc4ccc(C)cc4)c3C)C2)cc1` (configuration not stated), 3.18%; in that of `CCn1cc(CN2CCC(C(=O)Nc3cccc(-c4cccc(Cl)c4)c3)CC2)cn1`, 10.6%.

As to `O=C(CCCN=C1NS(=O)(=O)c2ccccc21)OCC(=O)c1ccc(F)c(F)c1`, the activation is 68.2% (active). As to `c1ccc2c(c1)OCC(CNc1ncnc3nc[nH]c13)O2` (configuration not stated), the activation was 182% (active). Regarding `Cc1noc(/C=C/N(C)C)c1S(=O)(=O)N1CCCC(C(=O)Nc2cccc(F)c2)C1` (configuration not stated), the activation is 5.84%.

Regarding `Cc1c2cnn(-c3ccccc3)c(=O)c2c(C)n1C(C)C(=O)Nc1ccc(Br)cc1F` (configuration not stated), the activation is 34.5% (active). Turning to `CCOc1ccccc1CNCc1c(C(=O)O)c(C)n(Cc2ccc(C)cc2)c1C`, the activation is 3.68%.

Take `O=C(NC1CCCC1)c1cc(-c2ccccc2)on1`: the activation was 0.117%. Take `Cc1ccc(Cn2c(=O)n(Cc3nc(-c4ccccc4)no3)c(=O)c3cc4c(cc32)OCO4)cc1`: the activation was -0.256%. Take `O=C(CSc1oc(-c2ccco2)nc1S(=O)(=O)c1ccccc1)c1ccc(Cl)cc1`: the activation is 5.58%. The same measure for `COCC(C)NS(=O)(=O)c1ccc(N2CCCCS2(=O)=O)cc1` (configuration not stated): 3.35%; for `CCOc1ccc(/C=C(\C#N)c2nc3ccccc3c(=O)[nH]2)cc1OC`: 3.27%; for `Cc1c(Cl)cccc1NC(=O)C1CCCN(C(=O)c2cnn(-c3ccccc3)c2-n2cccc2)C1` (configuration not stated): 4.43%. With `CC1(c2ccc(Cl)cc2)NC(=O)N(CC(=O)c2ccc3c(c2)OCO3)C1=O` (configuration not stated), the activation is 53.1% (active). With `Cc1[nH]c2ccccc2c1C(c1ccccc1)c1cccs1` (configuration not stated), the activation was 0.783%. Turning to `CCOc1ccc(S(=O)(=O)Nc2ccc3oc4c(c3c2)CC(C)CC4)cc1` (configuration not stated), the activation was 8.18%.

On to `Cc1ccccc1S(=O)(=O)N1[C@@H](c2cccc(Cl)c2)C(C(=O)O)=CC[C@H]1c1ccc(Cl)cc1`, for which the activation is 2.18%. With `Cc1ccc(-c2cc(N)n(Cc3cccc(Cl)c3)n2)cc1`, the activation is -0.135%.

Turning to `N=c1n(Cc2ccc(Cl)cc2)c2ccccc2n1CC(O)c1ccco1` (configuration not stated), the activation is 92.6% (active). The same measure for `Cc1ccc(Cl)cc1NC(=O)CCC(=O)N1CC(C)Sc2ccccc21` (configuration not stated): 0.39%; for `COc1ccc(CCn2cc3c(c2-c2ccc(Br)cc2)c(=O)n(C)c(=O)n3C)cc1OC`: 0.633%.

For the compound `COc1ccc(OCC(O)CN(C)C(=O)C(C)Oc2ccccc2)cc1` (configuration not stated), the activation is 3.18%. With `Cc1ccc(N2CC(NC(=O)Cc3cccs3)CC2=O)cc1` (configuration not stated), the activation was -0.478%.

Regarding `COc1ccc(S(=O)(=O)c2c(Nc3ccc(C)cc3)sc(C(=O)c3ccc(C)cc3)c2N)cc1`, the activation was 56.2% (active). `COc1cc(NC(=O)Cn2c(=O)n(Cc3ccco3)c(=O)c3oc4ccccc4c32)cc(OC)c1`: the activation is -0.131%. In the case of `Cc1ccc(NC(=O)C2CCCN2S(=O)(=O)c2cccc3cccnc23)c(C)c1` (configuration not stated) it was -0.331% and 2.62%; in that of `O=C(Nc1cccc(-c2cccc(Cl)c2)c1)C1CCN(C2CCC2)CC1`, 33.2% (active); in that of `CCC(Oc1ccccc1)C(=O)NCc1cccnc1` (configuration not stated), 1.93%. Regarding `O=C(CNC(=O)c1ccc(Br)o1)NCC1CCCO1` (configuration not stated), the activation is 0.969%. The same measure for `Cc1cc(C)cc(OCC(=O)NCc2cc(C)nc3ccccc23)c1`: -0.104%.

As to `CCN1C(=O)c2ccccc2Sc2ccc(NC(=O)Cc3ccc(OC)cc3)cc21`, the activation was 8.31%.

On to `CCOc1ccccc1NC(=O)C1CCCN(S(=O)(=O)c2cn(C)cn2)C1` (configuration not stated), for which the activation was -2.08%.

Turning to `CCn1c(=O)cc(OCC(=O)Nc2cc(Cl)c(OC)cc2OC)c2ccccc21`, the activation was 0.964%.

Source of the values: PubChem BioAssay AID504660 (National Center for Advancing Translational Sciences (NCATS), 2011).
